# RBX1-CUL1 inh: blocks human RBX1-Cullin-1 di-ubiquitin formation; P62877+Q13616; in vitro K48 di-Ub FRET, acceptor:donor ratio, 45 min; inhibition, % at 10 µM; 140,000 compounds, 0.6% hits; AID 1347404; in the data active = inhibition above about 25%
# Target sequence (P62877 whole entry, looked up): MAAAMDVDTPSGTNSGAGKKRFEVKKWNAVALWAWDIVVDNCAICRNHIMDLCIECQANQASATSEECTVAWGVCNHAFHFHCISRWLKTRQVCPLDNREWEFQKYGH
# Target sequence (Q13616 whole entry, looked up): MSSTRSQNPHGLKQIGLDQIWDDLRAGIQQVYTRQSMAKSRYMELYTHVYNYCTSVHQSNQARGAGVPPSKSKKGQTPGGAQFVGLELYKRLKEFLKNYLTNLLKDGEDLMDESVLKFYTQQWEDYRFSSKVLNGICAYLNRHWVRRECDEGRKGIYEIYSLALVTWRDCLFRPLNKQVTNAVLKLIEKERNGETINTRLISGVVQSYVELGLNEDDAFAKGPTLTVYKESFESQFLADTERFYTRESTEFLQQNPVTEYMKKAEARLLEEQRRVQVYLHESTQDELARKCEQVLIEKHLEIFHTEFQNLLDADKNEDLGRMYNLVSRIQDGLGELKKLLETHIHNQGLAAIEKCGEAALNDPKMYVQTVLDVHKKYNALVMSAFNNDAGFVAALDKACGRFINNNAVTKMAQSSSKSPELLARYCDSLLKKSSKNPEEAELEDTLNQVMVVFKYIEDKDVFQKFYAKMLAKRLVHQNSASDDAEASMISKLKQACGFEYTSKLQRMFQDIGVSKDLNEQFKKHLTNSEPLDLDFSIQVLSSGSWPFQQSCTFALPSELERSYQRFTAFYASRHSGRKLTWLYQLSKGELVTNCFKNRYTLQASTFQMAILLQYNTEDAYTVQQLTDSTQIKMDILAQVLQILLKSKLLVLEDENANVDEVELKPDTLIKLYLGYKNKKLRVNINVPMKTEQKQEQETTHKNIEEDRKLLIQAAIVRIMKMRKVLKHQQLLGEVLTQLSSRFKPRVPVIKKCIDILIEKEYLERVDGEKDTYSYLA
# Starred values were filed as active, the others as inactive. Only a selection was taken, and hits are over-represented in it overall.
SMILES,RBX1-CUL1 inh
O=C(NC(NCC12CC3CC(CC(C3)C1)C2)(C(F)(F)F)C(F)(F)F)c1ccc(Cl)cc1Cl,-2.5
CN1C(=O)/C(=C/c2cccn2C(C)(C)C)C(=O)NC1=S,86.8*
CC1=NOC(=O)/C1=C\c1ccc(-c2cc(Cl)ccc2Cl)o1,97.4*
CC1=NN(C)c2nc3c(c(=O)n(CCc4ccccc4)c(=O)n3C)n2C1,10.8
O=C(O)c1cc(Nc2c([N+](=O)[O-])cc3c4c(cccc24)C(=O)OC3=O)ccc1O,26.9*
CCCCc1nnc2sc(-c3cccc(F)c3)nn12,-4.7
COc1cccc(C=C2C(=O)c3ccccc3C2=O)c1OC(C)C,-7.5
Nc1c(C(=O)Nc2ccc(Cl)cc2)sc2nc3c(c(-c4cccs4)c12)-c1ccccc1C3=O,-2.6
NS(=O)(=O)c1nnc(NS(=O)(=O)c2ccc(NS(=O)(=O)c3ccc(Cl)cc3)cc2)s1,12.8
COc1cc(/C=c2/sc3n(c2=O)C(c2ccccc2Cl)C2=C(N=3)c3ccccc3CC2)ccc1OCc1ccc2c(c1)OCO2 (stereo unspecified),-1.2
COc1ccccc1C1(CC(=O)N2CCN(c3ccccc3)C(=O)C2)CC(=O)N(C2CCCC2)C1=O (stereo unspecified),-6.6
Cc1ccc2c(c1)C(=O)C(C(c1ccc(Cl)cc1Cl)C1C(=O)Oc3ccc(C)cc3C1=O)C(=O)O2 (stereo unspecified),56.1*
O=C(CSc1nnc(Cc2ccccc2)o1)Nc1ccc(Cl)c(Cl)c1,91.8*
Cc1ccc(NC(=O)c2ccc3c(c2)C(=O)N(CC(C)C)C3=O)c(C(=O)O)c1,12.5
CCN=C1CC=C(Br)C=C(C(=O)/C=C/c2ccc(OC)cc2)C1=O,16.4
CN=C1CC=CC=C(C(=O)/C=C/c2cc(C)ccc2C)C1=O,3.1
Cc1cc(Cl)ccc1N=c1ssc2c1-c1cccc(C)c1NC2(C)C,7.2
Cc1cccc(NC(=O)c2sc3nc(-c4cc5ccc(O)cc5oc4=O)[nH]c(=O)c3c2C)c1,63.3*
O=C1Oc2cccnc2C(=O)C1C(c1ccc(Cl)cc1)C1C(=O)Oc2cccnc2C1=O (stereo unspecified),38.1*
COC(=O)c1c(C)sc(-c2c(-c3cccc(OC)c3)[nH]c3c2c(=O)[nH]c(=O)n3C)c1O,23.8
CC(C)(C)c1ccc(C2Nc3cccc4cccc(c34)N2)cc1,-7.4
CC1CCCN(CC(O)COc2ccc(C34CC5CC(CC(C5)C3)C4)cc2)C1 (stereo unspecified),2.3
CN1C(=O)c2ccccc2C(O)c2ccccc21 (stereo unspecified),-1.7
CC(C)CN1CCC(CNC(=O)c2ccc(N3CCOCC3)nc2)C1 (stereo unspecified),-10.6
Cc1ccc(/C=c2/sc3n(c2=O)C(c2ccc(C)cc2)C2=C(N=3)c3ccccc3CC2)cc1 (stereo unspecified),3.2
SMILES,RBX1-CUL1 inh
COc1ccc(C(=O)Cc2nc3ccccc3c(=O)[nH]2)cc1,7.9
CC(C)NC(=O)Nc1nccc2ccccc12,10.3
O=C1c2ccccc2CSc2c(O)cccc21,-2.0
COc1cccc(/C=C2\C(=O)NC(=S)N(c3ccccc3C)C2=O)c1OC(C)C,30.6*
CCc1ccc(N=C2NC(=O)/C(=C\c3cc(Cl)c(OCC#N)c(OC)c3)S2)cc1,7.7
CNCc1cn(C2CCN(C(=O)c3ccc4ncccc4c3)CC2)nn1,7.5
Cc1ccc2ccccc2c1CSc1nnc(-c2ccc(Cl)cc2Cl)o1,14.6
Nc1ccc2ccc3cccnc3c2n1,-8.3
Cc1ccccc1Cc1nnc2sc(-c3ccncc3)nn12,9.3
COc1cccc(/C=C(\C#N)c2nc3ccc(C)cc3[nH]2)c1,16.9
N#CC1=CC2CCCCCCC2=NC1=S (stereo unspecified),0.1
O=C(O)c1sccc1-c1ccsc1C(=O)O,-1.0
Cc1ccccc1NC(=O)c1c(C)nc(SCC(=O)c2ccc(O)c(O)c2)c(C#N)c1-c1cccnc1,27.9*
O=C(O)CCNc1cccc2ncccc12,80.8*
CC(C(=O)O)N1C(=O)/C(=C/c2ccc3c(c2)OCO3)SC1=S (stereo unspecified),2.8
CC(C)c1nn2c(N)c(C=C3C=C(Br)C=CC3=O)c(=O)nc2s1,1.9
Cc1ccc(-c2csc3nc(SCC(=O)Nc4cc(C(F)(F)F)ccc4Cl)n(-c4ccccc4)c(=O)c23)o1,7.0
COc1cc2oc(=O)cc(C)c2c(OC)c1OC(C)=O,0.6
CC(C)=N/N=c1\scc(-c2ccccc2)n1Cc1ccco1,-1.3
CCCCOc1ccc(C(=O)Nc2cccc(-c3nc4cc(Cl)ccc4o3)c2)cc1,-8.3
COc1ccccc1N1CCN(Cc2nc(N)nc(N3CCCCC3)n2)CC1,1.0
COCOc1cc(-c2cccs2)c(OCOC)cc1-c1cccs1,6.9
c1ccc(OCc2cn3ccccc3n2)nc1,11.2
CCOCC(=O)Nc1nnc(CC)s1,4.9
O=S(=O)(Nc1cc(Sc2ncn[nH]2)c(O)c2ccccc12)c1ccc2ccccc2c1,83.8*
SMILES,RBX1-CUL1 inh
C=CCOC(=O)c1cc(-c2ccc(/C=C3/C(=O)NN(c4ccc(F)c(Cl)c4)C3=O)o2)ccc1Cl,1.3
COc1ccccc1Oc1ncccc1CNCc1cnc(C)n1C,3.6
Cc1cccc(OCC(=O)NNc2ccc([N+](=O)[O-])cc2[N+](=O)[O-])c1,30.5*
COc1ccc(Br)cc1/C=C/C(=O)c1ccc(OS(C)(=O)=O)cc1,-0.3
O=C(N/N=C\c1cccc(O)c1)c1ccc(COc2ccc3c(c2)CCC3)o1,8.4
C=CCSc1nc(SCC=C)c2c3c(sc2n1)CN(C(=O)OCC)CC3,9.7
CCOc1cc(/C=C2/C(=O)N(c3ccccc3)N=C2C)ccc1OCCOc1ccc(OC)cc1,3.2
COc1cc(/C=C2\C(=O)NN(c3ccccc3)C2=O)ccc1OCCCOc1ccccc1,5.0
O=C(CCc1nnc(CCCCc2ccccc2)o1)N1CCSCC1,-10.8
CC1Cc2cc(C(=O)C3C(=O)C(=O)N(CCN4CCOCC4)C3c3ccncc3)ccc2O1 (stereo unspecified),11.4
COC(=O)C(CC(C)C)Oc1ccc2c(C(F)(F)F)cc(=O)oc2c1 (stereo unspecified),5.4
O=C(c1ccccc1)N1CCN(C(=O)c2cnn3c(C(F)(F)F)cc(-c4ccc(Br)cc4)nc23)CC1,8.3
O=C(c1cccs1)N1CCN(C(=O)c2cccs2)CC1,5.3
Cc1ccc(NC(=O)CSc2nnc(Cc3ccccc3)o2)cc1C,10.9
CCOc1ccc2nc(N)sc2c1,-3.3
CCOc1cc2c(cc1OCC)C(c1ccccc1OC)CC(=O)N2 (stereo unspecified),9.8
O=C(Oc1ccccc1C(=O)Oc1ccccc1)c1ccccc1,1.8
c1cc2c(s1)COCc1sccc1-2,45.3*
CCc1nnc(NC(=O)COC)s1,2.1
CCOc1ccc(CCNC(=O)c2ccc(C(=O)c3cc(OC)ccc3OC)cc2)cc1OCC,6.1
COc1ccccc1N1C(=O)c2cccc3c(Nc4cccc(Cl)c4)c([N+](=O)[O-])cc(c23)C1=O,-5.8
Cc1cc(C)c(S(=O)(=O)n2nc(C)c(Sc3ccc(Cl)cc3)c2C)c(C)c1,6.6
COCC(=O)Nc1ccccc1C(=O)O,0.1
O=C(O)c1ccc(C2Nc3ccccc3-c3nnc(SCc4ccc(Cl)cc4)nc3O2)cc1 (stereo unspecified),25.7*
N#C/C(=C\c1ccc([N+](=O)[O-])o1)c1nc(-c2ccc(F)cc2)cs1,-14.1

# Assay outcomes from PubChem.
